# Assay outcomes (PubChem)
# Most compounds without a hit are left out; they make up all but 4.9% or so of the library.
# HSF1 inh: HSF1 inhibition | NIH3T3-HGL HSE-luciferase, MG132-induced, luminescence 8 h; hits give low values | activity change, negative = inhibition, % at 7.5 µM (by protocol) | 300,000 tested, 0.77% active;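 active = more than half of replicate wells show activity change below -50%, luminescence cut by over half; inconclusive = some wells, but at most half, below -50%; inactive = no replicate well below -50%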;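 note: luciferase reports HSF-1 transcriptional activity via heat shock element; 0% = median of DMSO wells and -100% = zero luminescence signal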
# MPTP block: inhibitors of mitochondrial permeability transition pore. isolated mouse mitochondria, Ca2+ swelling absorbance, 30 min. inhibition, % at 10 µM. 360,000 tested, 1.4% active. AID 602449;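 active = inhibition of 50% or more, scaled per plate between neutral and stimulator controls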;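 note: 0% = DMSO wells given calcium and 100% = 1 mM EGTA wells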
# HSF-1 act: increases HSF-1 driven luciferase reporter signal; 300,000 tested, 1.7% active; activation, % at 9 µM; AID 504408; NIH3T3-HGL HSF-1 luciferase reporter, MG132, 8 h; 100% = twice DMSO control signal;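 active = mean replicate activation of at least 50% with a set share of replicates each reaching 50%; inconclusive = only one of those two conditions met; inactive = mean below 50% and too few replicates reaching it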;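 note: 0% = median of the neutral control wells and 100% = twice that signal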
# HSP90 refold inh: inhibitors of HSP90 luciferase refolding in rabbit reticulocyte lysate; inhibition, % at 5.6 µM; 290,000 tested, 0.91% active; luciferase refolding luminescence, 3 h; AID 1789;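 active = inhibition above the screen-wide mean plus 3 SD, computed separately per campaign, cut at about 16% in these data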;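 note: 0% = DMSO wells and 100% = 60 µM geldanamycin wells; inhibitors lower the luminescence because luciferase stays unfolded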
# dFosB activator: enhances mouse delta FosB homodimer DNA binding; purified delta FosB, TAMRA-CDK5 oligo fluorescence polarization; percent of positive-control signal above neutral wells; activation, % at 25 µM; 340,000 tested, 0.99% active; AID 493131;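 active = mean activation above about 17%, with every replicate also reaching it, limit read from the data, passing the limit was not always enough; inconclusive = only one of the two conditions met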
# Target sequence (P13346 whole entry, looked up): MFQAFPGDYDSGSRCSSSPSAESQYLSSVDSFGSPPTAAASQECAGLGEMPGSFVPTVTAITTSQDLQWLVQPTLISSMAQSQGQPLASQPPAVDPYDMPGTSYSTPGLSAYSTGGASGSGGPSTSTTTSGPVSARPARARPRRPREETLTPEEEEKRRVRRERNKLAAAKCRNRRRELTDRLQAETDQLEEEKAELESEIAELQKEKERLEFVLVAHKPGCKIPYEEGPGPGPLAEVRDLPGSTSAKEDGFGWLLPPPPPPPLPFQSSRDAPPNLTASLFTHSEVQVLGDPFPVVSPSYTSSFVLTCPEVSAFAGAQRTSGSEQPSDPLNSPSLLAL
# Platelet DG rel: platelet dense granule release activity | human platelet-rich plasma, SFLLRN dense granule ATP release, luminescence | inhibition, %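 (compounds screened at 7.5 µM in platelet-rich plasma)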 | 300,000 tested, 0.22% active;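 active = mean replicate score, as percent of positive control, at or above 50; inconclusive = mean below 50 but at least one replicate at or above 50; inactive = mean and every replicate below 50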
# Rh123 counter: mitochondrial membrane potential, counter-screen. inhibition, % at 10 µM. 5,000 tested, 78% active. AID 624504. isolated mitochondria, Rhodamine 123 fluorescence. shares compounds with MPTP block; in the data active = inhibition above about 22%;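 note: 0% = DMSO vehicle and 100% = positive control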
# MPTP swell DR: MPTP inhibition, dose response swelling confirmation | AID 651561 | isolated mitochondria swelling, absorbance | IC50, µM | shares compounds with MPTP block | 780 tested, 58% active; in the data active = IC50 below about 20 µM
# MPTP counter DR: MPTP inhibitor counter-screen activity, dose response. 780 tested, 49% active. IC50, µM. isolated mitochondria counterscreen, fluorescence read-out. shares compounds with MPTP block; in the data active = IC50 below about 80 µM
# An asterisk follows results filed as active; i = inactive; ? = inconclusive; . = not tested or not shown.
SMILES,HSF1 inh,MPTP block,HSF-1 act,HSP90 refold inh,dFosB activator,Platelet DG rel,Rh123 counter,others
Cc1ccc(S(=O)(=O)NCCC(=O)Nc2ccc(Cl)c(Cl)c2)cc1,0,90*,8,2,-6,5,87*,
Nc1nc(Cl)cc(N2CCC(c3cc(-c4ccc(Cl)cc4Cl)n[nH]3)CC2)n1,-6,64*,-2,2,-1,-8,63*,
Cc1nn(-c2cc(C(F)(F)F)ccc2Cl)c2nc(C(Cl)(Cl)Cl)[nH]c(=O)c12,0,78*,9,0,-7,-2,82*,
FC(F)(F)Oc1ccc(NC(=S)Nc2ccc(OC(F)(F)F)cc2)cc1,-8,95*,3,-7,-4,-14,71*,
Cc1oc2cc([N+](=O)[O-])c(O)c([N+](=O)[O-])c2c1C(=O)c1ccc(Cl)cc1,-7,76*,-7,0,-5,1,59*,
CCOC(=O)c1sc(=S)n(C)c1NC(=O)c1cccc(Br)c1,-2,51*,10,6,.,0,76*,
Cc1cc(C)c2c(CN(C)Cc3ccccc3)cc(=O)oc2c1,.,-1,.,.,.,.,.,
COc1ccccc1N=NNc1ccc(S(=O)(=O)NC(C)=O)cc1,.,1,.,.,.,.,.,
CCCCCOc1ccc(CSc2ncn[nH]2)cc1,26,3,42,0,-13,-1,.,
COc1ccc([C@H]2N[C@]3(CCCN(Cc4ccccc4)C3=O)[C@H]3C(=O)N(C)C(=O)[C@@H]23)cc1,.,0,.,.,.,.,.,
Cc1ccc(NC(=O)C2CCN(S(=O)(=O)c3cc([N+](=O)[O-])ccc3Cl)CC2)nc1,.,81*,.,.,-2,.,80*,
CC(C)C(=O)NNC(=O)c1cc2sccc2s1,.,1,.,-1,0,.,.,
CCOC(=O)c1c(NC(=O)C2c3ccccc3Oc3ccccc32)sc(C(C)=O)c1C,4,85*,10,-1,0,8,-5,MPTP swell DR=i;MPTP counter DR=8.6*
CCCCCc1nnc(NC(=O)c2cccc(S(=O)(=O)N3CCOCC3)c2)s1,.,1,.,.,-6,.,.,
Cc1ccc(S(=O)(=O)N/N=C2/CC(c3ccccc3)Oc3ccccc32)cc1[N+](=O)[O-] (stereo unspecified),-5,78*,-5,-4,2,7,76*,
CC(=Cc1ccccc1)C=C1SC(=S)N(CCCC(=O)Nc2ccc(C(=O)O)c(O)c2)C1=O,.,2,.,.,.,.,.,
CC(O)CNCCNCc1c(OCc2ccccc2)ccc2ccccc12 (stereo unspecified),8,3,21,-2,5,3,.,
CC(=O)c1ccc2c(c1)N(CCCN1CCC(CCO)CC1)c1ccccc1S2,.,0,.,.,8,.,.,
CCc1nc2ccc(C(=O)NCc3ccccc3OC)cn2c1N(C)Cc1ccc(N(C)C)cc1,.,1,.,.,.,.,.,
COc1cccc(N2CCN(C(=S)Nc3ccc(F)cc3)CC2)c1,-3,-1,-2,6,?,5,.,
COc1ccc(OC)c(S(=O)(=O)NCCCN2CCCC2=O)c1,-5,0,-1,-3,2,0,.,
c1cc2c(cc1C1CCCCC1)c1c3n2CCCNC3CCC1 (stereo unspecified),-7,80*,-12,4,25*,-38,-29,
N/C(=N\N=C/c1ccc(Br)cc1)N/N=C\c1ccc(Br)cc1,8,59*,6,0,1,1,-6,MPTP swell DR=i;MPTP counter DR=37*
CC(C)c1ccc(NC(=S)Nc2ccc(OC(F)(F)F)cc2)cc1,-24,90*,-26,-2,-7,-6,90*,
Oc1c(Cl)cc(Cl)cc1CNc1nc2ccccc2[nH]1,6,72*,12,2,5,-4,77*,
SMILES,HSF1 inh,MPTP block,HSF-1 act,HSP90 refold inh,dFosB activator,Platelet DG rel,Rh123 counter,others
O=C(Nc1ccc(Cl)cc1)Nc1ccc2c(c1)N1CCN=C1S2,-1,93*,5,-2,9,-1,77*,
CC(Nc1ncnc2ccccc12)c1ccccc1 (stereo unspecified),-7,96*,1,0,0,9,83*,
N#CC1(C#N)CC(C=O)=C(N)C1(C#N)CC(=O)C12CC3CC(CC(C3)C1)C2 (stereo unspecified),-4,73*,15,-2,-11,-10,55*,
CC(C)n1cc(CN2CCC(C(=O)Nc3ccc(Oc4ccccc4F)cc3)CC2)cn1,-6,83*,1,6,-4,-20,14,MPTP swell DR=4.6*;MPTP counter DR=26*
CN(Cc1ccccn1)C(=O)C1CCC(=O)N(CCc2ccc(Cl)cc2)C1 (stereo unspecified),-1,-1,5,5,-5,-4,.,
Cc1ccc(NC(=O)c2cc(C)on2)cc1,16,-2,24,6,-6,-2,.,
CCCCOc1nc2ccccc2nc1C(C#N)S(=O)(=O)c1ccccc1 (stereo unspecified),6,51*,3,5,6,13,78*,
Cc1onc(-c2ccccc2)c1CNC(=O)Nc1ccc(C(F)(F)F)cc1,-6,78*,8,-1,-2,14,83*,
CC(C)CNC(=O)COCc1cc(-c2ccc3c(c2)OCO3)on1,11,0,20,-2,-4,-2,.,
CCN(c1ccccc1)S(=O)(=O)c1cc(C(=O)Nc2ccc(F)c(F)c2)ccc1F,7,91*,-1,-1,7,-8,81*,
COc1ccccc1OCCSc1nnnn1-c1ccc(C)cc1,9,0,32,.,-14,16,.,
CN(CC(=O)NCc1ccccn1)S(=O)(=O)c1cc(Cl)ccc1Cl,-3,-1,-3,.,-5,-2,.,
C[C@H](CO)N1C[C@H](C)[C@@H](CN(C)C(=O)Nc2cccc(F)c2)Oc2ncc(Br)cc2C1=O,.,0,.,.,.,.,.,
CSc1nc(-c2ccc(Cl)cc2Cl)[nH]c(=O)c1C#N,3,88*,26,0,-3,4,89*,
O=C1NC(c2cccc3ccccc23)Nc2ccc(Cl)cc21 (stereo unspecified),.,2,.,.,0,.,.,
O=C(CN1CCN(S(=O)(=O)c2ccc(Br)cc2)CC1)N/N=C/c1cccnc1,-2,-2,15,-2,-11,-3,.,
Fc1ccc2nc(Nc3nc4c(F)cccc4s3)sc2c1,12,96*,36,3,?,-5,46*,
